# Measured values published in PubChem BioAssay (NCI).
# About 79,000 compounds went through this panel and 15% of them were active in at least one assay; those are over-represented in the sample as a whole. Values without a mark were called inactive. Active and inactive are the calls of the source. No stated cut-off is given here; in the data, active means growth inhibition above about 70%; inactive means the rest.
# What was measured:
# [1] = NCI Yeast Anticancer Drug Screen. Data for the mec2-1 strain (AID 157); conditions: S. cerevisiae mec2-1 strain, active compounds read high
# Method in brief: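 mec2-1 yeast strain, carrying an alteration in DNA damage repair or cell cycle control, was exposed to compounds; growth inhibition was measured relative to vehicle-treated controls.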
# [2] = NCI Yeast Anticancer Drug Screen. Data for the rad14 strain (AID 159);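 further: 0% = growth of vehicle-treated control cultures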; conditions: S. cerevisiae rad14 strain growth inhibition, active compounds read high
# Method in brief: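 Yeast cells carrying a defined DNA-repair defect were exposed to compounds, and growth inhibition was calculated relative to vehicle-treated control cultures.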
# [3] = NCI Yeast Anticancer Drug Screen. Data for the sgs1 mgt1 strain (AID 161);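 further: 0% = growth of cultures given vehicle only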; conditions: S. cerevisiae sgs1 mgt1 strain, active compounds read high
# Method in brief: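 Compounds are added to genetically altered yeast, and growth is compared with cultures given vehicle alone to give percent inhibition.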
# [4] = NCI Yeast Anticancer Drug Screen. Data for the CLN2oe strain (AID 163);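 further: 0% = growth of vehicle-only control cultures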; conditions: S. cerevisiae CLN2oe strain, active compounds read high
# Method in brief: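 Yeast cells carrying a defined cell-cycle control alteration were exposed to test compounds. Growth inhibition was scored against vehicle-treated control cultures.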
# [5] = NCI Yeast Anticancer Drug Screen. Data for the cln2 rad14 strain (AID 165);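 further: 0% = growth equal to vehicle treated cultures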; conditions: S. cerevisiae cln2 rad14 strain, active compounds read high
# Method in brief: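 Yeast carrying cln2 and rad14 alterations (cell cycle control and DNA damage repair) were exposed to compounds. Growth inhibition was measured against vehicle-treated controls.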
# [6] = NCI Yeast Anticancer Drug Screen. Data for the bub3 strain (AID 167); conditions: S. cerevisiae bub3 mutant strain, active compounds read high
# Method in brief: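 Compounds were applied to a genetically altered yeast strain carrying a cell-cycle control defect. Growth inhibition was scored against vehicle-treated controls.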
# [7] = NCI Yeast Anticancer Drug Screen. Data for the wt2 strain (AID 169);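 further: 0% = growth of vehicle-treated yeast cultures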; conditions: S. cerevisiae wt2 strain growth inhibition, active compounds read high
# Method in brief: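 Yeast cells were exposed to test compounds, and growth inhibition was measured relative to vehicle-treated controls.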
# [8] = NCI Yeast Anticancer Drug Screen. Data for the mlh1 strain (AID 171);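 further: 0% = growth of vehicle-treated control cultures of the same strain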; conditions: S. cerevisiae mlh1 strain growth inhibition, active compounds read high
# Method in brief: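 Yeast carrying a defined genetic alteration in DNA damage repair or cell cycle control were exposed to test compounds. Growth inhibition was measured relative to vehicle-treated controls.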
# [9] = NCI Yeast Anticancer Drug Screen. Data for the sgs1 strain (AID 173);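 further: 0% = growth of vehicle-only control cultures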; conditions: S. cerevisiae sgs1 mutant, active compounds read high
# Method in brief: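 Yeast mutant strains carrying defined defects in DNA damage repair or cell cycle control were exposed to test compounds. Growth inhibition was scored against vehicle-treated controls.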
# [10] = NCI Yeast Anticancer Drug Screen. Data for the mlh1 rad18 strain (AID 175); conditions: S. cerevisiae mlh1 rad18 strain growth inhibition, active compounds read high
# Method in brief: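 Growth inhibition of the yeast strain was measured after compound exposure and expressed relative to vehicle-treated controls. The strain carries defined defects in DNA damage repair.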
# [11] = NCI Yeast Anticancer Drug Screen. Data for the rad18 strain (AID 177); conditions: S. cerevisiae rad18 mutant growth inhibition, active compounds read high
# Method in brief: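 Yeast carrying a defined DNA damage repair alteration were exposed to compounds. Growth inhibition was expressed relative to vehicle-treated controls.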
# [12] = NCI Yeast Anticancer Drug Screen. Data for the rad52 strain (AID 147);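 further: 0% = growth of vehicle-treated control cultures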; conditions: S. cerevisiae rad52 mutant growth inhibition, active compounds read high
# Method in brief: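 Yeast strain carrying a DNA damage repair alteration was exposed to test compounds. Growth inhibition was measured relative to vehicle-treated controls.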
# [13] = NCI Yeast Anticancer Drug Screen. Data for the wt1 strain (AID 149);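 further: 0% = growth of vehicle-treated wt1 cultures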; conditions: S. cerevisiae wt1 strain (SPY 50644) growth inhibition, active compounds read high
# Method in brief: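 Yeast wt1 strain exposed to compounds; growth inhibition measured relative to vehicle-treated controls.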
# [14] = NCI Yeast Anticancer Drug Screen. Data for the rad50EPP+ strain (AID 151);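 further: 0% = growth of vehicle-treated control cultures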; conditions: S. cerevisiae rad50 mutant strain, active compounds read high
# Method in brief: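 Yeast strain carrying rad50 alteration (rad50EPP+) exposed to compounds; growth inhibition measured relative to vehicle-treated controls.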
# [15] = NCI Yeast Anticancer Drug Screen. Data for the rad50 strain (AID 155);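 further: 0% = growth of vehicle-only cultures of the same strain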; conditions: S. cerevisiae rad50 strain growth inhibition, active compounds read high
# Method in brief: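 Yeast carrying a defined DNA repair defect were exposed to test compounds, and growth was compared with vehicle-treated controls to give percent inhibition.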
# [16] = at 5.0 µM (retest, dose inferred, filed as 0.5)
# [17] = at 50.0 µM (retest, dose inferred, filed as 5.0)
compound,measurement,setting,value
BrC/C=C/C[P+](c1ccccc1)(c1ccccc1)c1ccccc1,growth inhibition,[1]; at 100.0 µM,99% (active)
same,growth inhibition,[2]; at 1.2 µM,5%
same,growth inhibition,[2]; at 3.7 µM,7%
same,growth inhibition,[2]; at 11.0 µM,96% (active)
same,growth inhibition,[2]; at 33.0 µM,99% (active)
same,growth inhibition,[2]; at 100.0 µM,99% (active)
same,growth inhibition,[3]; [16],18%
same,growth inhibition,[3]; [17],18%
same,growth inhibition,[3]; at 50.0 µM,92% (active)
same,growth inhibition,[4]; at 1.2 µM,-3%
same,growth inhibition,[4]; at 3.7 µM,10%
same,growth inhibition,[4]; at 11.0 µM,94% (active)
same,growth inhibition,[4]; at 33.0 µM,98% (active)
same,growth inhibition,[4]; at 100.0 µM,99% (active)
same,growth inhibition,[5]; [16],47%
same,growth inhibition,[5]; [17],47%
same,growth inhibition,[5]; at 50.0 µM,87.7% (active)
same,growth inhibition,[6]; at 1.2 µM,-5%
same,growth inhibition,[6]; at 3.7 µM,-7%
same,growth inhibition,[6]; [16],18%
same,growth inhibition,[6]; at 11.0 µM,94% (active)
same,growth inhibition,[6]; at 33.0 µM,98% (active)
same,growth inhibition,[6]; [17],18%
same,growth inhibition,[6]; at 50.0 µM,88.7% (active)
same,growth inhibition,[6]; at 100.0 µM,98% (active)
same,growth inhibition,[7]; at 1.2 µM,3%
same,growth inhibition,[7]; at 3.7 µM,9%
same,growth inhibition,[7]; at 11.0 µM,95% (active)
same,growth inhibition,[7]; at 33.0 µM,98% (active)
same,growth inhibition,[7]; at 100.0 µM,99% (active)
same,growth inhibition,[8]; at 1.2 µM,-5%
same,growth inhibition,[8]; at 3.7 µM,1%
same,growth inhibition,[8]; at 11.0 µM,83% (active)
same,growth inhibition,[8]; at 33.0 µM,98% (active)
same,growth inhibition,[8]; at 100.0 µM,99% (active)
same,growth inhibition,[9]; at 1.2 µM,4%
same,growth inhibition,[9]; at 3.7 µM,10%
same,growth inhibition,[9]; at 11.0 µM,95% (active)
same,growth inhibition,[9]; at 33.0 µM,98% (active)
same,growth inhibition,[9]; at 100.0 µM,99% (active)
same,growth inhibition,[10]; [16],43%
same,growth inhibition,[10]; [17],43%
same,growth inhibition,[10]; at 50.0 µM,87.7% (active)
same,growth inhibition,[11]; at 1.2 µM,9%
same,growth inhibition,[11]; at 3.7 µM,33%
same,growth inhibition,[11]; at 11.0 µM,96% (active)
same,growth inhibition,[11]; at 33.0 µM,98% (active)
same,growth inhibition,[11]; at 100.0 µM,98% (active)
O=C(N/N=C/c1ccc2c(c1)CCC2)c1ccccc1[N+](=O)[O-],growth inhibition,[12]; at 1.2 µM,-18%
same,growth inhibition,[12]; at 3.7 µM,-15%
same,growth inhibition,[12]; at 11.0 µM,-3%
same,growth inhibition,[12]; at 33.0 µM,-1%
same,growth inhibition,[12]; at 100.0 µM,95% (active)
same,growth inhibition,[13]; at 1.2 µM,-17%
same,growth inhibition,[13]; at 3.7 µM,-7%
same,growth inhibition,[13]; at 11.0 µM,-21%
same,growth inhibition,[13]; at 33.0 µM,-16%
same,growth inhibition,[13]; at 100.0 µM,96% (active)
same,growth inhibition,[14]; at 1.2 µM,8%
same,growth inhibition,[14]; at 3.7 µM,15%
same,growth inhibition,[14]; at 11.0 µM,21%
same,growth inhibition,[14]; at 33.0 µM,0%
same,growth inhibition,[14]; at 100.0 µM,23%
same,growth inhibition,[15]; at 1.2 µM,5%
same,growth inhibition,[15]; at 3.7 µM,26%
same,growth inhibition,[15]; [16],62%
same,growth inhibition,[15]; at 11.0 µM,35%
same,growth inhibition,[15]; at 33.0 µM,18%
same,growth inhibition,[15]; [17],98% (active)
same,growth inhibition,[15]; at 50.0 µM,88.4% (active)
same,growth inhibition,[15]; at 100.0 µM,94% (active)
same,growth inhibition,[1]; at 1.2 µM,0%
same,growth inhibition,[1]; at 3.7 µM,-10%
same,growth inhibition,[1]; [16],70% (active)
same,growth inhibition,[1]; at 11.0 µM,-9%
same,growth inhibition,[1]; at 33.0 µM,7%
same,growth inhibition,[1]; [17],99% (active)
same,growth inhibition,[1]; at 50.0 µM,71.2% (active)
same,growth inhibition,[1]; at 100.0 µM,94% (active)
same,growth inhibition,[2]; at 1.2 µM,-10%
same,growth inhibition,[2]; at 3.7 µM,-8%
same,growth inhibition,[2]; at 11.0 µM,2%
same,growth inhibition,[2]; at 33.0 µM,6%
same,growth inhibition,[2]; at 100.0 µM,95% (active)
same,growth inhibition,[3]; [16],-13%
same,growth inhibition,[3]; [17],53%
same,growth inhibition,[4]; at 1.2 µM,-3%
same,growth inhibition,[4]; at 3.7 µM,-5%
same,growth inhibition,[4]; at 11.0 µM,21%
same,growth inhibition,[4]; at 33.0 µM,18%
same,growth inhibition,[4]; at 100.0 µM,94% (active)
same,growth inhibition,[5]; [16],71% (active)
same,growth inhibition,[5]; [17],70% (active)
same,growth inhibition,[6]; at 1.2 µM,5%
same,growth inhibition,[6]; at 3.7 µM,19%
same,growth inhibition,[6]; [16],34%
same,growth inhibition,[6]; at 11.0 µM,23%
same,growth inhibition,[6]; at 33.0 µM,33%
same,growth inhibition,[6]; [17],49%
same,growth inhibition,[6]; at 100.0 µM,96% (active)
same,growth inhibition,[7]; at 1.2 µM,16%
same,growth inhibition,[7]; at 3.7 µM,12%
same,growth inhibition,[7]; at 11.0 µM,12%
same,growth inhibition,[7]; at 33.0 µM,37%
same,growth inhibition,[7]; at 100.0 µM,97% (active)
same,growth inhibition,[8]; at 1.2 µM,-19%
same,growth inhibition,[8]; at 3.7 µM,-20%
same,growth inhibition,[8]; at 11.0 µM,-43%
same,growth inhibition,[8]; at 33.0 µM,18%
same,growth inhibition,[8]; at 100.0 µM,95% (active)
same,growth inhibition,[9]; at 1.2 µM,15%
same,growth inhibition,[9]; at 3.7 µM,23%
same,growth inhibition,[9]; at 11.0 µM,30%
same,growth inhibition,[9]; at 33.0 µM,42%
same,growth inhibition,[9]; at 100.0 µM,96% (active)
same,growth inhibition,[10]; [16],36%
same,growth inhibition,[10]; [17],99% (active)
same,growth inhibition,[10]; at 50.0 µM,81.7% (active)
same,growth inhibition,[11]; at 1.2 µM,8%
same,growth inhibition,[11]; at 3.7 µM,13%
same,growth inhibition,[11]; at 11.0 µM,9%
same,growth inhibition,[11]; at 33.0 µM,12%
same,growth inhibition,[11]; at 100.0 µM,96% (active)
